Over roughly 24,000 sequences, “enrichment r” has its median near 0.99; the highest 2% begin near 3.7. The list is a sample of the results.
T1: UNK ZnF1-3 (human, UniProt Q9C0B0 31-174)
T1 sequence: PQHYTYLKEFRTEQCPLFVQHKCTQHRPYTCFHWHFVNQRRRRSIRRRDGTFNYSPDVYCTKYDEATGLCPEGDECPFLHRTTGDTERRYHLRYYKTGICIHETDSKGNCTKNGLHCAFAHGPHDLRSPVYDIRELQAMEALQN

B1: chr14:102516957:102516958:+_ENSG00000197102_ENST00000360184|hu_mus|motif|central (ssRNA)
RNA: GGGAGUUCUACAGUCCGACGAUCCCAUCAACCCUUCCACACCGUUAAGGAUGAAUGAAGGUUAAAUAUUGGGAGUUUCCGGUUCCAGAAAGAGGACUGGAGAAAAGUCUAGCUUUACUCAGUGCACAGAACGGCAACUCCACGCAACAGAGGAUUGAGCAUCA
B2: chr18:67943652:67943653:+_ENSMUSG00000079614_ENSMUST00000025421|mus_hu|FALSE|FALSE (ssRNA)
RNA: GGGAGUUCUACAGUCCGACGAUCAGUUGUCCUUUUAACCCAGUGGCUCUGUCCUCGCAGUUUAUCAUUUGAUUCUCCUACUAUUUCUUCCCAUACAGCAGCUGUUCGGUCAAAAGAACAGGAAGCCAAAACCUGCCCAAAUUCCAACAGAGGAUUGAGCAUCA
B3: chrX:20185780:20185781:-_ENSG00000177189_ENST00000379565|hu_mus|motif|central (ssRNA)
RNA: GGGAGUUCUACAGUCCGACGAUCUUUGGUUAUAGUAAACAGGACAGCGCUGGCCUCUCGCUCUGAGAAAAACUUCUGUCGGAGAAUCUUAUCCAGCAAUUCACCUCCUUUCAUAAGUUCUGUUACUACAUACACAUAUUUUCCCAACAGAGGAUUGAGCAUCA
B4: chr11:77843920:77843921:+_ENSMUSG00000037791_ENSMUST00000049167|mus_hu|motif|central (ssRNA)
RNA: GGGAGUUCUACAGUCCGACGAUCUUUUUUAUAUACAGAAUACAGGAAAGUUUCUGUAAAGUCUAAAACAUUACAAUUACGGUGUACAUUGGUACUGGUUGUGGGGGUGGGAGGAGAGGAGGGAACCAGGGGCAGGAGGAAGAGCAACAGAGGAUUGAGCAUCA
B5: chr1:167252050:167252051:+_ENSMUSG00000040836_ENSMUST00000111450|mus_mus|motif|central (ssRNA)
RNA: GGGAGUUCUACAGUCCGACGAUCGGAUACCAUUGAAGACAAGAGCCACAUGGUGGCUUCCCUUUCACAUCCACCAUCUCGGGUCCUCCUGAUGCCCCAGCCACAUCUCCAUCUGCUUCUAACGUGUGCUUUCGAAGCCUCGUUCAACAGAGGAUUGAGCAUCA
B6: chr12:96259795:96259796:+_ENSG00000139343_ENST00000266735|hu_hu|FALSE|FALSE (ssRNA)
RNA: GGGAGUUCUACAGUCCGACGAUCAAGGACAUUAUUACACCUUAUUAAAACUUCACCCAGAUGUCCAGACAAAGCUCCAUCUAUGUAUUCUUCUGUAUUUGCAAGCUGCAUGUUCAUGUAGCCAUCUACAGAUACCAGAUAGCCCAACAGAGGAUUGAGCAUCA
B7: 171526625_171526745_1071_3pUTR_ENSG00000117523_ENST00000495585|human|control|control (ssRNA)
RNA: GGGAGUUCUACAGUCCGACGAUCAGGUUAUAGCUGCAGCUGAAGUAGAGGCUGGAACUGAAGCUGAGACUGAGGCUGAGGCUGAAACUGGAGCUAAGGGUGAGGCUGGAACUGGAGCUGAGGUUGAGGCCAGAACUGGAGCUACAACAGAGGAUUGAGCAUCA
B8: chr13:108516651:108516652:-_ENSMUSG00000032846_ENSMUST00000105097|mus_hu|motif|central (ssRNA)
RNA: GGGAGUUCUACAGUCCGACGAUCAUCAUGCGCCAUUAAGAAGGUCUCUCGGGCUUUGCUGAGGAACUCUAUAAACUCACGGUAGUGCCGAGGACUGAUGUGUGUGAGCCGUGAGUGCGUUGUGUUGAUGUAGGCCCCGAUCGUCAACAGAGGAUUGAGCAUCA
B9: 138058577_138059462_3783_3pUTR_ENSMUSG00000041642_ENSMUST00000075164|mouse|control|control (ssRNA)
RNA: GGGAGUUCUACAGUCCGACGAUCGGCCAGGGACUUGGUGAUGUUCUUGGUAGAGCUGUCCAAUGGGGGUCCUAGGCACUCCGCAGACACGGCCUUCAUCUGUGCGGAUAGCUUGGGCUCACCCUUGAACUUGAAGUCAUCGUGCAACAGAGGAUUGAGCAUCA
B10: chr12:39756943:39756944:-_ENSG00000139116_ENST00000544797|hu_mus|hu_hu_hu_mus_False|28_38 (ssRNA)
RNA: GGGAGUUCUACAGUCCGACGAUCGGUUUGGCUGUUACCCCCAAGGGAAUCCUGCAAGAGUCUUGUCAGCUUAGAGUCUCUGUAAGGGACAUGGGUGGCCCUCUUGCUCUUGUCUCCCAAGGCGCUGAUUACAUUCCCAAGAGCCAACAGAGGAUUGAGCAUCA
B11: chr2:73467608:73467609:+_ENSG00000135624_ENST00000258091|hu_mus|FALSE|FALSE (ssRNA)
RNA: GGGAGUUCUACAGUCCGACGAUCAUCCUGGGACUUGGCUAUGUCCACUAAAGUCUUUGCUGCAGGAUGGACAACAUCGAGGAGUUUCAGAAUUGUGGCCCCAUCAUUAGAUAUUGUUGCUUUGCCUCGGCCAUCCACAAUAAGCAACAGAGGAUUGAGCAUCA
B12: chr2:160604994:160604995:+_ENSG00000136536_ENST00000409591|hu_mus|motif|central (ssRNA)
RNA: GGGAGUUCUACAGUCCGACGAUCUCUUGAAGACUCAUCCCUUCCCUCUCGCCUCCUUCUCGAGAACAAAGGUGUGCAUCGGUUUCGGAGUGAAGAAGACAACCAUGGUCCUGAAUUUCUACCUUCUGAUUCUUGGUUAAAAUUCAACAGAGGAUUGAGCAUCA
B13: chr11:64571133:64571134:-_ENSG00000133895_ENST00000312049|hu_hu|motif|central (ssRNA)
RNA: GGGAGUUCUACAGUCCGACGAUCCUGAAAAAUAAAUCUAUGUACAAAACAGGAAGAGAUCAGGCUCUUGUCACCCACUCCGGACCCUCUGCAGAUUUCCUCCGGGAUGCUCCGAGAUGGGCUGGACCUCUGGGAGGUUCCCAGCAACAGAGGAUUGAGCAUCA
B14: chr10:93459826:93459827:-_ENSMUSG00000036099_ENSMUST00000119818|mus_mus|motif|central (ssRNA)
RNA: GGGAGUUCUACAGUCCGACGAUCUCCCCACACCAGCCAGGAGGACACAAUCCAGCACGUGGGAAACAUGAUGAGCAAACGGAUGAAGGCAAACAGCAGCGAGACAUCCCAAGUGUUCGGGGUUGCCAGGGAGCAGAGCGUUGGCAACAGAGGAUUGAGCAUCA
B15: chr9:95013113:95013114:-_ENSG00000196305_ENST00000443024|hu_hu|hu_hu_hu_mus_False|1_48 (ssRNA)
RNA: GGGAGUUCUACAGUCCGACGAUCCUCAGUCAGAAAGGGCGUGUAAGGGGCCAUCAGUCUGCACAGAGAAAGCAGGACACUGAACAGGGUUUCUAGGGCCAUGACACAGUCUUCCACCCCACUCUCACCCUUUAACCUUCUGCGCAACAGAGGAUUGAGCAUCA
B16: chr16:75661828:75661829:-_ENSG00000065427_ENST00000302445|hu_hu|FALSE|FALSE (ssRNA)
RNA: GGGAGUUCUACAGUCCGACGAUCUAUUAUUUUCUAGACAGAAGUGCCAACUGUUGUGCUUUCCAGUGUAUCAGUGGUUGCUACAUUCUCCUUCUUGUCUUCGGGUUUCAUGGCAGGAAACAGAAGUACUUCCUUGAUGUUGUUCAACAGAGGAUUGAGCAUCA
B17: chr11:29608675:29608676:+_ENSMUSG00000020458_ENSMUST00000102843|mus_mus|motif|central (ssRNA)
RNA: GGGAGUUCUACAGUCCGACGAUCCUCUGUAUCAGAAGGAAGUUUUUCCUCUGCUUCUUUCGUAAGUACUUUGGGUUUAACGGUGUUGCCCAUUUCUAUUUGAGAUUCCAAAGCAGAAACAUUUGGAAGCAAUAAGGGCACCUUCAACAGAGGAUUGAGCAUCA
B18: 136535675_136535795_2550_CDS_ENSMUSG00000030213_ENSMUST00000032335|mouse|control|control (ssRNA)
RNA: GGGAGUUCUACAGUCCGACGAUCCUGAGGCUGAGAGGUCACGGCAACGGGCACAUGCAGGAUCACUGGCAAGGGCUGCAGAGAGAUUGUAGGCUGAGGGGUCCCACUAGGCACCUGAGUAGUGGCAACUACGGUGGCUGUGCUCAACAGAGGAUUGAGCAUCA
B19: chr7:102952668:102952669:+_ENSG00000105819_ENST00000453466|hu_hu|motif|central (ssRNA)
RNA: GGGAGUUCUACAGUCCGACGAUCCUGUUUAAAAUCUGGUAGUUGCUUAAUGGGACCAACAGCAGCAAUAGCUGGACUCCGGUUAUAAAUGUAUUUGGUACAUACUUCUCGAAUUGUCUCAGCAUUCACAGCAUCAAUUCUUGCCAACAGAGGAUUGAGCAUCA
B20: chr2:120799606:120799607:+_ENSG00000115109_ENST00000263713|hu_hu|motif|central (ssRNA)
RNA: GGGAGUUCUACAGUCCGACGAUCGUACAUAAUCUGAUCAAACAACUCUUGUCCUUUGGCUUUUUUUGGCAAGUCCACACGGACAUCAGUACCAUCCAGAAGGGACACCCGACACGUGAUGAUGGACUUAGAAUCUCCAGCUGCCAACAGAGGAUUGAGCAUCA

target: T1, UNK ZnF1-3; test: nsRBNS (natural sequence RNA bind-n-seq); RBNS binding buffer (assumed for nsRBNS): 25 mM Tris pH 7.5, 150 mM KCl, 3 mM MgCl2, 0.01% Triton X-100, 500 ug/ml BSA, 20 U/ml SUPERase-In, 4 C; UNK is unkempt and MSI1 is Musashi-1; names of the RNAs are library labels; protein concentration not given here; high values mean tight binding

| Binder | binding signal |
| --- | --- |
| B1 | 1.11 enrichment R |
| B2 | 1.28 enrichment R |
| B3 | 0.794 enrichment R |
| B4 | 1.66 enrichment R |
| B5 | 0.721 enrichment R |
| B6 | 0.574 enrichment R |
| B7 | 2.07 enrichment R |
| B8 | 0.756 enrichment R |
| B9 | 0.657 enrichment R |
| B10 | 0.802 enrichment R |
| B11 | 0.992 enrichment R |
| B12 | 0.976 enrichment R |
| B13 | 0.877 enrichment R |
| B14 | 2.05 enrichment R |
| B15 | 0.937 enrichment R |
| B16 | 0.567 enrichment R |
| B17 | 0.539 enrichment R |
| B18 | 1.73 enrichment R |
| B19 | 1.15 enrichment R |
| B20 | 0.976 enrichment R |

— paper PMC12136788
